Assay results published in PubChem BioAssay (NCATS).
Records with an inconclusive call do not appear. Active and inactive are the calls of the source. Unless noted, calls come from the whole dose curve; as a rule, active = well fitted cell-killing curve with a large enough effect; inconclusive = small, poorly fitted or top-dose-only effect, or effect the other way; inactive = no such curve, though single readings can be large or run the other way.

How the values were obtained:
[1] = Quantitative High-Throughput drug screen in 47 multiple myeloma cell lines against the NCATS MIPE library collection: KMS28PE_JCRB cell viability assay (AID 1918983); note: nearly all actives have a fitted effect of over 35% in size; note: potency is the fitted concentration of half-maximal effect
Procedure, shortened: (§1)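 ATP-based CellTiter-Glo luminescence after 48 h drug exposure (37 °C, 5% CO2) of 500 myeloma cells per well. DMSO-only wells set 100% viability, media-only wells 0%; MIPE 4.0 library added by pin tool.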

[2] = Quantitative High-Throughput drug screen in 47 multiple myeloma cell lines against the NCATS MIPE library collection: L363_DSMZ cell viability assay (AID 1918984); note: nearly all actives have a fitted effect of over 40% in size; note: potency is the fitted concentration of half-maximal effect
Procedure, shortened: as §1

[3] = Quantitative High-Throughput drug screen in 47 multiple myeloma cell lines against the NCATS MIPE library collection: OCIMY7_PLB cell viability assay (AID 1918987); note: potency is the fitted concentration of half-maximal effect; nearly all actives have a fitted effect of over 65% in size
Procedure, shortened: as §1

[4] = Quantitative High-Throughput drug screen in 47 multiple myeloma cell lines against the NCATS MIPE library collection: OCIMY5_PLB cell viability assay (AID 1918988); note: nearly all actives have a fitted effect of over 65% in size; note: potency is the fitted concentration of half-maximal effect
Procedure, shortened: as §1

[5] = Quantitative High-Throughput drug screen in 47 multiple myeloma cell lines against the NCATS MIPE library collection: OPM1_PLB cell viability assay (AID 1918989); note: nearly all actives have a fitted effect of over 40% in size; note: potency is the fitted concentration of half-maximal effect
Procedure, shortened: as §1

[6] = Quantitative High-Throughput drug screen in 47 multiple myeloma cell lines against the NCATS MIPE library collection: SKMM1_PLB cell viability assay (AID 1919863); conditions: SKMM1 myeloma viability, CellTiter-Glo ATP, 48 h; viability: stronger effect = lower value; note: nearly all actives have a fitted effect of over 35% in size; note: potency is the fitted concentration of half-maximal effect
Procedure, shortened: as §1

[7] = Quantitative High-Throughput drug screen in 47 multiple myeloma cell lines against the NCATS MIPE library collection: U266_ATCC cell viability assay (AID 1919864); note: potency is the fitted concentration of half-maximal effect; nearly all actives have a fitted effect of over 35% in size
Procedure, shortened: as §1

[8] = Quantitative High-Throughput drug screen in 47 multiple myeloma cell lines against the NCATS MIPE library collection: XG6_PLB cell viability assay (AID 1919865); note: potency is the fitted concentration of half-maximal effect; nearly all actives have a fitted effect of over 40% in size
Procedure, shortened: as §1

[9] = Quantitative High-Throughput drug screen in 47 multiple myeloma cell lines against the NCATS MIPE library collection: VP6_DJ cell viability assay (AID 1919867); note: nearly all actives have a fitted effect of over 40% in size; note: potency is the fitted concentration of half-maximal effect
Procedure, shortened: as §1

[10] = Quantitative High-Throughput drug screen in 47 multiple myeloma cell lines against the NCATS MIPE library collection: UTMC2_PLB cell viability assay (AID 1919868); conditions: CellTiter-Glo ATP luminescence, 48 h; viability (% of DMSO control): at 45.8 µM (top of the series) unless noted; note: nearly all actives have a fitted effect of over 55% in size; note: potency is the fitted concentration of half-maximal effect
Procedure, shortened: as §1

[11] = Quantitative High-Throughput drug screen in 47 multiple myeloma cell lines against the NCATS MIPE library collection: PE2_PLB cell viability assay (AID 1919869); note: nearly all actives have a fitted effect of over 35% in size; note: potency is the fitted concentration of half-maximal effect
Procedure, shortened: as §1

[12] = Quantitative High-Throughput drug screen in 47 multiple myeloma cell lines against the NCATS MIPE library collection: PCM6_Riken cell viability assay (AID 1919870); note: nearly all actives have a fitted effect of over 30% in size; note: potency is the fitted concentration of half-maximal effect
Procedure, shortened: as §1

[13] = Quantitative High-Throughput drug screen in 47 multiple myeloma cell lines against the NCATS MIPE library collection: RPMI8226_ATCC cell viability assay (AID 1919871); note: nearly all actives have a fitted effect of over 30% in size; note: potency is the fitted concentration of half-maximal effect
Procedure, shortened: as §1

[14] = Quantitative High-Throughput drug screen in 47 multiple myeloma cell lines against the NCATS MIPE library collection: OPM2_DSMZ cell viability assay (AID 1919872); note: nearly all actives have a fitted effect of over 30% in size; note: potency is the fitted concentration of half-maximal effect
Procedure, shortened: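 Viability readout: CellTiter-Glo luminescence following 5 min room-temperature incubation with reagent. Prior exposure: 48 h, 37C, humidified 5% CO2, 500 cells per well.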

[15] = Quantitative High-Throughput drug screen in 47 multiple myeloma cell lines against the NCATS MIPE library collection: KMS11_JCRBsus cell viability assay (AID 1919873); note: nearly all actives have a fitted effect of over 50% in size; note: potency is the fitted concentration of half-maximal effect
Procedure, shortened: as §1

[16] = Quantitative High-Throughput drug screen in 47 multiple myeloma cell lines against the NCATS MIPE library collection: KMS28BM_JCRB cell viability assay (AID 1919874); note: nearly all actives have a fitted effect of over 35% in size; note: potency is the fitted concentration of half-maximal effect
Procedure, shortened: as §1

[17] = qHTS drug screen for cell cycle checkpoint inhibitors in PARPi-resistant BRCA-mutant ovarian cancer cell lines. (AID 1963452; calls by dose curve); conditions: PEO1/OlaR viability, CellTiter-Glo luminescence, 96 h, stronger effect = lower value
Procedure, shortened: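 PEO1, PEO4 and PEO1/OlaR ovarian cancer cells, 600 per well, exposed 96 h at 37C to a dilution series. Viability read by CellTiter-Glo luminescence, normalized to DMSO and empty wells; activity summarized as Z-AUC.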

[18] = Quantitative High-Throughput drug screen in 47 multiple myeloma cell lines against the NCATS MIPE library collection: KMS34_JCRB cell viability assay (AID 1918985); note: nearly all actives have a fitted effect of over 40% in size; note: potency is the fitted concentration of half-maximal effect
Procedure, shortened: as §1

[19] = qHTS for identification of novel therapeutic agents for treatment of microphthalmiaassociated transcription factor (MiT) renal cell carcinoma (RCC) (AID 1963991; calls by dose curve; note: potency is the fitted concentration of half-maximal effect); conditions: CellTiter-Glo, 48 h; for z-score: stronger effect = lower value
Procedure, shortened: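 Three TFE3-fusion RCC lines (UOK109, UOK124, UOK145), 500 cells/well in complete medium, were treated with MIPE 4.0 compounds for 48 hours at 37 C. Viability was by CellTiter-Glo luminescence, normalized to DMSO (100%) and empty wells (0%); curves fitted over 11 concentrations.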

[20] = Quantitative High-Throughput drug screen in 47 multiple myeloma cell lines against the NCATS MIPE library collection: XG1_PLB cell viability assay (AID 1919866)
Procedure, shortened: as §1

[21] = measured here: PEO1 parental Z-AUC
[22] = TFE3-RCC UOK109 viability, measured here: UOK109 Z-AUC
[23] = TFE3-RCC viability, measured here: UOK124 Z-AUC
[24] = TFE3-RCC viability, measured here: UOK145 Z-AUC

O=C(c1ccc(Nc2nccc(-c3cc4ccccc4s3)n2)cc1)N1CCC(N2CCCC2)CC1
inactive: Z-AUC [17] 0.507
0.645: Z-AUC [17, 21]
active: Potency [1] 16.6 µM | Potency [2] 1.48 µM | Potency [3] 2.35 µM | Potency [4] 8.33 µM | Potency [5] 5.26 µM | Potency [6] 23.5 µM | Potency [7] 14.8 µM | Potency [8] 1.87 µM | Potency [9] 3.32 µM | Potency [10] 6.62 µM | Potency [11] 7.43 µM | Potency [12] 1.87 µM | Potency [13] 20.9 µM | Potency [14] 20.9 µM | Potency [15] 5.9 µM | Potency [16] 9.35 µM
0.0416: Z-AUC ([17]; measured here: PEO4 Z-AUC)

O=c1[nH]c(=O)n(C2CCCO2)cc1F (stereo not drawn)
0.998: Z-AUC ([17]; measured here: PEO4 Z-AUC)
inactive: Potency [1] | Potency [2] | Potency [18] | Potency [5] | Potency [9] | Potency [10] | Potency [11] | Potency [12] | Potency [15] | Z-AUC [17] 1.33
1.12: Z-AUC [17, 21]
0.952: z-score [19, 22]
0.901: z-score [19, 24]
1.45: z-score [19, 23]
active: Potency [4] 42.9 µM

CN1CCC(CNc2ccc3ncc(-c4cccc(OC(F)(F)F)c4)n3n2)CC1
-0.00259: Z-AUC ([17]; measured here: PEO4 Z-AUC)
active: Potency [1] 18.7 µM | Potency [2] 7.43 µM | Potency [18] 20.9 µM | Potency [5] 6.62 µM | Potency [7] 9.35 µM | Potency [8] 5.9 µM | Potency [20] 5.9 µM | Potency [9] 7.43 µM | Potency [10] 5.9 µM | Potency [12] 5.9 µM | Potency [13] 20.9 µM | Potency [14] 23.5 µM | Potency [15] 6.62 µM | Potency [16] 8.33 µM
-0.0601: Z-AUC [17, 21]
inactive: Z-AUC [17] -0.465

Cn1c2ccccc2c2c3c(c4c5ccccc5n(CCC#N)c4c21)CNC3=O
-2.34: z-score [19, 23]
active: Potency [1] 14.8 µM | Potency [2] 0.209 µM | Potency [3] 0.59 µM | Potency [4] 5.9 µM | Potency [5] 0.296 µM | Potency [6] 8.33 µM | Potency [7] 4.69 µM | Potency [8] 0.526 µM | Potency [20] 2.35 µM | Potency [9] 2.96 µM | Potency [10] 2.64 µM | Potency [11] 1.87 µM | Potency [12] 1.87 µM | Potency [13] 20.9 µM | Potency [14] 11.8 µM | Potency ([19]; TFE3-RCC UOK109 viability, active = Z-AUC below -0.8 in all three lines) 7.43 µM
-1.2: z-score [19, 24]
-0.993: z-score [19, 22]

Nc1nc(-c2nn(Cc3ccccc3F)c3ncccc23)nc(N)c1N1CCOCC1
-0.594: Z-AUC ([17]; measured here: PEO4 Z-AUC)
active: Potency [9] 3.72 µM
-0.352: Z-AUC [17, 21]
inactive: Potency [1] | Potency [18] | viability [6] 84.5% | Potency [14] | Potency [16] | Z-AUC [17] -0.481

Nc1nccc(Oc2ccc(NC(=O)c3c[nH]cc(-c4ccc(F)cc4)c3=O)cc2F)c1Cl
-0.587: Z-AUC [17, 21]
active: Potency [1] 37.2 µM | Potency [18] 18.7 µM | Potency [5] 23.5 µM | Potency [7] 20.9 µM | Potency [8] 16.6 µM | Potency [20] 18.7 µM | Potency [9] 16.6 µM | Potency [10] 29.6 µM | Potency [12] 18.7 µM | Potency [13] 20.9 µM | Potency [16] 20.9 µM
inactive: Z-AUC [17] -0.747
-1.14: Z-AUC ([17]; measured here: PEO4 Z-AUC)

Clc1cccc(-c2nnnn2Cc2cccnc2)c1Cl
0.374: z-score [19, 24]
active: Potency [3] 3.72 µM | Potency [8] 16.6 µM
0.93: z-score [19, 22]
0.545: z-score [19, 23]
inactive: Potency [1] | Potency [18] | Potency [4] | Potency [5] | Potency [10] | Potency [13] | Potency [14] | Potency [16]

COC(=O)c1ccc2c(C(=Nc3ccc(N(C)C(=O)CN4CCN(C)CC4)cc3)c3ccccc3)c(O)[nH]c2c1
active: Potency [1] 7.43 µM | Potency [18] 18.7 µM | Potency [4] 7.43 µM | Potency [5] 2.09 µM | Potency [6] 9.35 µM | Potency [7] 18.7 µM | Potency [8] 0.0469 µM | Potency [20] 0.662 µM | Potency [10] 6.62 µM | Potency [11] 10.5 µM | Potency [12] 2.96 µM | Potency [13] 3.72 µM

Cc1cc(Nc2cc(N3CCN(C)CC3)nc(Sc3ccc(NC(=O)C4CC4)cc3)n2)n[nH]1
-0.437: Z-AUC ([17]; measured here: PEO4 Z-AUC)
active: Potency [1] 11.8 µM | Potency [18] 14.8 µM | Potency [3] 0.296 µM | Potency [4] 5.26 µM | Potency [5] 5.9 µM | Potency [7] 16.6 µM | Potency [8] 13.2 µM | Potency [20] 4.18 µM | Potency [9] 18.7 µM | Potency [10] 0.001 µM | Potency [11] 14.8 µM | Potency [12] 23.5 µM | Potency [13] 13.2 µM | Potency [14] 20.9 µM | Potency [15] 2.35 µM | Potency [16] 6.62 µM
-0.131: Z-AUC [17, 21]
inactive: Z-AUC [17] 0.654

CN(C)CCCN=c1c2ccccc2n(C)c2[nH]c(=O)n(C)c(=O)c12
active: Potency [1] 16.6 µM | Potency [18] 18.7 µM | Potency [4] 18.7 µM | Potency [5] 6.62 µM | Potency [7] 8.33 µM | Potency [8] 5.9 µM | Potency [20] 14.8 µM | Potency [9] 14.8 µM | viability (% of DMSO control) [10] 91.5% | Potency [11] 16.6 µM | Potency [12] 14.8 µM | Potency [15] 14.8 µM
1.79: Z-AUC [17, 21]
inactive: Z-AUC [17] 0.193
1.54: Z-AUC ([17]; measured here: PEO4 Z-AUC)
